Screening results from PubChem BioAssay.
AmpC inh detg: qHTS Inhibitors of AmpC Beta-Lactamase (assay with detergent); AmpC hydrolysis of nitrocefin, absorbance 480 nm, 0.01% Triton; Potency, µM (titrated, usually from 114 µM), for inactives: top-dose activity change, negative = inhibition, usual class: inhibitors; 370,000 compounds, 0.041% hits; AID 485294, 2010;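 further: 0% = no-compound wells and -100% = no-enzyme wells; nearly all actives have a fitted effect of over 25% in size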
Target sequence (P00811 whole entry, looked up): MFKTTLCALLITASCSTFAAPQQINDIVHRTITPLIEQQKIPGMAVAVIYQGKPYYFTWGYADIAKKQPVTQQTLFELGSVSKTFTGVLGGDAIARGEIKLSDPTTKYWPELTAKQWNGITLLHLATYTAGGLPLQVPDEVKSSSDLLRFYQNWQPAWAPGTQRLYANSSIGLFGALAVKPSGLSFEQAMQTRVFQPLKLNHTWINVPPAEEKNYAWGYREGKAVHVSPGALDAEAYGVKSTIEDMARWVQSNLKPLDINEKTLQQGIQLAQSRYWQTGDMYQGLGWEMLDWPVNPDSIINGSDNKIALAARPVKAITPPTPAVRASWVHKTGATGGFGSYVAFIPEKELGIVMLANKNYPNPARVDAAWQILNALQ
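AmpC (5.3 nM in the dispensed reagent) in 20 mM phosphate pH 7.0 with 0.01% (detergent screen) or 0.0001% Triton X-100 was preincubated with compounds for 15 min at room temperature. Nitrocefin was then added from an 800 uM solution, and hydrolysis was followed at 480 nm.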
AmpC no deterg: qHTS Inhibitors of AmpC Beta-Lactamase (assay without detergent); Potency, µM (titrated, usually from 57.1 µM), without a hit: at the top dose activity change, negative = inhibition, hits mostly inhibitors; AID 485341, 2010; AmpC nitrocefin hydrolysis, absorbance 480 nm, 0.0001% Triton; P00811; 330,000 compounds, 0.52% hits;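 further: plate controls were no compound for no effect and no enzyme for full effect; nearly all actives have a fitted effect of over 20% in size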
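20 mM phosphate pH 7.0 + 0.01% (detergent screen) or 0.0001% Triton X-100; 5.3 nM AmpC reagent; cpd preinc 15 min RT; nitrocefin (800 uM stock) to start; A480 q20 s × 4 min; Activity was normalised to no-enzyme and no-compound control wells.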
RE007 growth inh: qHTS Assay for Inhibitors of the HIV-1 protein Vpr; S. pombe RE007 Vpr strain, BacTiter-Glo ATP luminescence, 24 h; 360,000 compounds, 0.21% hits; Potency, µM (highest dose often 92.2 µM), inactives show at the top dose activity change, negative = less growth, most hits filed as inhibitors; AID 651644, 2012; active means well fitted falling curve with a large enough effect; inconclusive means small, poorly fitted or top-dose-only effect; inactive means no such curve, though single readings can be large or run the other way; further: nearly all actives have a fitted effect of over 50% in size
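Fission yeast RE007 carrying one integrated HIV-1 vpr copy, seeded at OD 0.01 in PMG+AL medium with 23 nL pinned compound. Grown 24 h at 30 degrees; viability read by BacTiter-Glo luminescence after 5 min.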
Sm TGR block: qHTS Assay for the Inhibitors of Schistosoma Mansoni Peroxiredoxins; Schistosoma mansoni thioredoxin glutathione reductase (TGR), Q962Y6; purified TGR, DTNB reduction, TNB absorbance 405 nm; Potency, µM (top dose mostly 114 µM), inactives show top-dose activity change, negative = inhibition, usual class: inhibitors; 360,000 compounds, 3% hits; AID 485364, 2010; further: nearly all actives have a fitted effect of over 60% in size
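First, TGR (20 nM dispensed) and NADPH were mixed with compound. Second, a 15 min room-temperature incubation followed. Third, further NADPH and then DTNB were added to start the reaction. Finally, TNB absorbance was monitored kinetically.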
AMA1 RON2 block: qHTS for Inhibitors of AMA1-RON; Towards Development of Antimalarial Drug Lead: Primary Screen. Potency, µM (top dose mostly 58.2 µM), for inactives: at the top dose activity change, negative = inhibition, most hits filed as inhibitors. AlphaScreen AMA1-biotinylated RON2 peptide binding. 360,000 compounds, 0.2% hits. Plasmodium falciparum AMA1 (3D7) - RON2 peptide interaction;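 further: 0% = vehicle wells and -100% = peptide control; nearly all actives have a fitted effect of over 45% in size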
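AMA1 (3D7) with his tag at 25 nM final met compounds first, then biotinylated RON2 peptide at 25 nM; detection used donor plus acceptor beads, 10 µg/mL apiece, read by AlphaScreen after 30 min at room temperature.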
Starred values were filed as active, the others as inactive; ? = inconclusive; / = no result shown; [ ] = another dose, or the depositor's remark. Only some compounds are listed: those with a hit (about 3.2% of all), similar ones and a draw of the others. Unless noted, the call rests on the fitted dose curve; in most records, active means well fitted curve in the direction sought with a large enough effect; inconclusive means small, poorly fitted or top-dose-only effect, or another doubt; inactive means no such curve, though single readings can be large; an effect the other way counts as inactive or inconclusive. Unless noted, on the % scale 0 is the no-effect control and ±100 the full control effect; potency means the concentration at half of the fitted maximal effect.

SMILES | AmpC inh detg | AmpC no deterg | RE007 growth inh | Sm TGR block | AMA1 RON2 block
COc1ccc(C(N)CCc2ccco2)cc1 (stereo unspecified) | 5% | 9% | 14% | -17% | -18%
O=C(CN(Cc1ccco1)Cc1cccs1)N1CCN(S(=O)(=O)c2cccc(F)c2)CC1 | 9% | 63% | -12% | 40µM* | 1%
COc1cc(/C=C/C(=O)OCC(=O)N2CC(=O)Nc3ccccc32)ccc1O | -13% | -12% | 5% | 45µM* | -7%
CCC(=O)OCCNc1cc(Sc2nccn2C)c2nonc2c1[N+](=O)[O-] | ? | -26% | 4% | 0.71µM* | 24%
CCOc1ccccc1NC(=O)CSc1nnc(-c2ccccn2)n1Cc1ccco1 | -11% | 31% | 13% | ? | 1%
O=[N+]([O-])c1cccnc1S(=O)(=O)c1ccccc1 | 1% | -4% | 7% | 0.32µM* | 2%
CC(=O)n1cc(C(C[N+](=O)[O-])SCCN)c2ccccc21 (stereo unspecified) | -13% | -41% | ? | 8.9µM* | 0%
CCCc1cnc2c(c1SCC(=O)Nc1ccc(C)c(Cl)c1)c(=O)n(C)c(=O)n2C | -7% | / | / | -5% | /
COc1ccc(OCC(=O)Sc2ccc(C)cc2)cc1 | -5% | -33% | -27% | 3.2µM* | 56%
Cc1ccc(N2CCN(/N=C/c3ccccc3[N+](=O)[O-])CC2)cc1 | 1% | -24% | -23% | -8% | ?
S=C(NNc1cccc(Cl)c1)NC1CCCCC1 | -1% | -33% | -22% | -16% | 6.3µM*
O=C1C(NS(=O)(=O)c2ccc(Cl)cc2)=C(N2CCCCC2)C(=O)c2ccccc21 | -4% | -26% | -22% | ? | 11µM*
OCCC1CN(Cc2nc3c(s2)CCCC3)CCN1CCc1ccccc1 (stereo unspecified) | 3% | 133% | -2% | -13% | 7%
O=C1CC(N2CCC(C(=O)N3CCCCC3)CC2)C(=O)N1 (stereo unspecified) | ? | -15% | -22% | 32µM* | -1%
CC(Sc1ccccc1)C(=O)Nc1ccccc1C(=O)N1CCOCC1 (stereo unspecified) | 5% | 0.28µM* | 16% | 2% | -4%
COc1ccc(C[C@H]2CN3C(=NC[C@@H]3C)N2CCNC(=O)CCC2CCCCC2)cc1 | -2% | 24% | 7% | 16µM* | -4%
Cc1ccc(CNS(=O)(=O)c2c(C(=O)N3CCCCCC3)c(C)n(C)c2C)cc1 | -8% | 34% | -8% | 1% | -2%
CC(C)(C)c1ccc(C(=O)N2CCN(S(=O)(=O)c3ccc(Br)s3)CC2)cc1 | 17% | -17% | -5% | -3% | -9%
CCCN(CC#CCOc1ccc(OC)cc1)CCC | 1% | 4% | 3% | 13µM* | 12%
CC(C)(C)C1CCC2(CC1)Nc1cccc3cccc(c13)N2 | ? | 13µM* | 8% | 45% | -7%
Clc1ccc(-c2nc(/C=N/N3CCOCC3)c3ccccn23)cc1 | ? | 27% | 3% | 45µM* | 37%
COc1cccc(N2CCN(C(=O)CCS(=O)(=O)c3ccc4c(c3)oc(=O)n4C)CC2)c1 | -3% | 40% | 3% | 25µM* | -4%
Cc1cc(NC(=O)c2ccccc2F)n(-c2nc3ccccc3[nH]2)n1 | -9% | -31% | 18% | 5% | 73%
CSc1ncc(/C=C2/C(=O)NC(=O)N(c3ccc(C)cc3)C2=O)cn1 | 2% | -26% | 2% | 2.5µM* | 9%
CCn1cc(C(=O)N2CCN(c3cccc(Cl)c3)CC2)c(=O)c2cc(S(=O)(=O)N3CCC(C)CC3)ccc21 | 7% | / | / | -3% | /
SMILES | AmpC inh detg | AmpC no deterg | RE007 growth inh | Sm TGR block | AMA1 RON2 block
CCOC(=O)C1CCN(C(c2ccc(C)cc2)c2sc3nc(-c4ccco4)nn3c2O)CC1 (stereo unspecified) | 1% | / | / | -6% | /
COc1cc(OC)c(NC(=O)c2nn(C)c3c2COc2ccccc2-3)cc1Cl | -3% | / | / | 0.71µM* | /
Cn1cnc([N+](=O)[O-])c1Oc1cccc2ccccc12 | -5% | -21% | -16% | 25µM* | -14%
Cn1cc(S(=O)(=O)N2CCCCC2)cc1C(=O)Nc1cccc(C#N)c1 | 17% | / | / | 0% | /
COc1cccc(CN2CCC(n3nccc3NC(=O)CCCc3ccccc3)CC2)c1O | -8% | 68% | -2% | 8.9µM* | 3%
Cc1ccc(C)c(N2CCN(c3c(CN4CCCC4)c(=O)oc4ccccc34)CC2)c1 | 19% | / | / | ? | /
COC(=O)c1ccc(CSc2nc3c([nH]c4ccccc43)c(=O)n2-c2ccc(Cl)cc2)o1 | 11% | / | / | -6% | /
O=C(CCC1N=C2c3ccccc3N=C(SCC(=O)Nc3ccc(F)cc3)N2C1=O)NCc1ccco1 (stereo unspecified) | 10% | / | / | -1% | /
O=C1S/C(=C/c2ccccc2)C(=O)N1CC(O)Cn1c2ccccc2c2ccccc21 (stereo unspecified) | -12% | 16µM* | -1% | 1% | -13%
Cc1cccc(CSCc2ccc(C(=O)NCCc3ccccc3)o2)c1 | 0% | / | / | -18% | /
CCOC(=O)C(C)c1nc2ccccc2[nH]c1=O (stereo unspecified) | -2% | -16% | -9% | 7% | 21%
CN(Cc1cccnc1)C(=O)CC1C(=O)NCCN1CC(c1ccccc1)c1ccccc1 (stereo unspecified) | -3% | 117% | 3% | ? | 0%
CCOC(=O)C1=C(CC)OC(N)=C(C#N)C1c1ccc(NC(C)=O)cc1 (stereo unspecified) | ? | -26% | 6% | 11µM* | 21%
O=C(C1CCN(C2CC(=O)N(c3ccc(F)cc3)C2=O)CC1)N1CCOCC1 (stereo unspecified) | -2% | -15% | 50µM* | ? | -2%
Cc1ccc(C)c(-c2nn(CC(=O)Nc3cc(F)ccc3F)c(=O)c3c2CCCC3)c1 | 14% | / | / | -6% | /
Clc1ccc(C2=NN(c3ccccc3)C(c3ccco3)C2)cc1 (stereo unspecified) | -4% | -28% | 11% | -25% | 34%
COC(=O)c1nc(NC(=O)C(C)(C)C)n[nH]1 | -1% | -12% | -6% | 32µM* | 2%
CCOc1c(Cl)cc(CNc2ccc(S(N)(=O)=O)cc2)cc1OC | -4% | -12% | -2% | 3% | -9%
Cc1cccc(NC(=O)C2C3C=CC(O3)C2C(=O)O)c1 (stereo unspecified) | -5% | -20% | / | 11µM* | /
O=C(NCCc1ccccc1)c1ccc(=O)oc1 | ? | -16% | 0% | -16% | 11%
CC(C)(C)C(=O)N1CCN(c2nc3c(F)cccc3s2)CC1 | -2% | / | / | -1% | /
COc1cccc(CNC(=O)C(=O)NCC(c2cccs2)S(=O)(=O)c2cccs2)c1 (stereo unspecified) | 1% | / | / | 25µM* | /
Cc1c([N+](=O)[O-])c(C(=O)Sc2ccc(Br)cc2)nn1C | 11% | -10% | ? | 0.5µM* | 15%
COc1cccc(-n2cc(C(=O)Nc3cc(C)c(Cl)cc3OC)c3ccccc3c2=O)c1 | 20% | / | / | -4% | /
CN1C(=O)N(CC(=O)N2CCN(S(=O)(=O)c3ccc4c(c3)CCC4)CC2)C(=O)C12CCCCC2 | -8% | -3% | -12% | 4% | -5%
O=C(NCCN1CCOCC1)NC1(C(F)(F)F)Oc2ccc(Cl)cc2O1 (stereo unspecified) | -14% | -19% | 0% | 9% | 3%[2.32 µM]
O=C(CCS(=O)(=O)c1ccccc1Cl)NCc1ccc(F)cc1 | 9% | -4% | -13% | 32µM* | 12%
